# Experimental data from PubChem BioAssay AID2315 (National Center for Advancing Translational Sciences (NCATS), 2010).
# Screen size: about 290,000 compounds; about 27,000 (9.3%) were called active. The list comes from a sample in which actives are over-represented; it also holds similar structures and randomly drawn compounds. A number with no mark means an inactive call. No stated cut-off is given here; in the data, active means inhibition mostly above about 28% (no sharp cut-off); inactive means mostly below about 43%.
# Experiment: A qHTS for Small Molecule Inhibitors of Shiga Toxin; further: 0% is about no effect
# Conditions: Vero cells, Shiga toxin protein synthesis inhibition reporter; at 38.7 µM, hits give high values
row,Compound,inhibition
1,O=C(Nc1ccc(-n2cccn2)cc1)C1CCN(Cc2ccsc2)CC1,-3%
2,Cc1ccc2c(N)c(C(=O)c3ccccc3)sc2n1,87.1% (active)
3,Cc1cc(C)cc(C(=O)OCC(=O)NCCNC(=O)COC(=O)c2cc(C)cc(C)c2)c1,22.3%
4,C[C@H](NC(=O)c1nc[nH]c1C(=O)NCC(=O)OC(C)(C)C)C(=O)OCc1ccccc1,-5.08%
5,O=C(Nc1ccccc1N1CCOCC1)c1csc2c1CCCC2,11.3%
6,CC(=O)N(C)c1ccc(NC(=O)Nc2cccc3ccccc23)cc1,77.5% (active)
7,C/C(N)=C(/C#N)C(=O)COC(=O)c1cc(-c2cccc(Br)c2)nc2ccccc12,5.3%
8,COc1ccc(NC(=S)N2CCc3cc(OC)c(OC)cc3C2)cc1,11.3%
9,COc1ccc2c(c1OC)C(=O)OC2Nc1nc(-c2ccccc2)cs1 (stereo unspecified),36.9% (active)
10,CCOc1ccc(NC(=O)Nc2cc(C)on2)cc1,91.1% (active)
11,COc1ccc(/C=C2\SC(=O)N(CCC(=O)NC3CCS(=O)(=O)C3)C2=O)cc1 (stereo unspecified),65.1% (active)
12,Cc1ccc(Cc2cnc(NC(=O)/C(C#N)=C/c3ccc(-c4cccc([N+](=O)[O-])c4)o3)s2)cc1,19.7%
13,O=C(N/N=C/c1cc([N+](=O)[O-])ccc1O)/C(=C\c1cccs1)NC(=O)c1ccccc1,-4.29%
14,O=C(Cn1cnc2ccccc21)Nc1ccccc1-c1ccccc1,-2.99%
15,Nc1ccc2nn(-c3ccc(Cl)cc3)nc2c1,99% (active)
16,NNC(=O)COc1ccc(C2SCCS2)cc1,20.4%
17,COc1ccc2oc(=O)c(C(=O)NCc3ccccn3)cc2c1,24.7%
18,Cc1ccc(NC(=S)Nc2ccc(F)cc2)cc1,27.7%
19,CCS(=O)(=O)n1nc(-c2ccc(OC)cc2)nc1SC,63.1%
20,Cc1ccc2cc3cc(C(=O)N4CCCCCC4)oc3nc2c1,88.9% (active)
21,CSc1ccc(CCNC(=O)CS(=O)(=O)Cc2nc(-c3ccccc3F)oc2C)cc1,-3.45%
22,O=C(N/N=C/c1ccccn1)C12CC3CC(CC(C3)C1)C2,0% (active)
23,CC(=O)Nc1cccc(C(=O)Nc2nc(C)cs2)c1,42.6%
24,COc1ccccc1OCc1ccc(C(=O)NC(C)c2ccccc2)o1 (stereo unspecified),-4.29%

row,Compound,inhibition
1,O=C(C1CCC1)N1CCN(c2ccccc2)CC1,-2.3%
2,COc1cc(/C=N/N2CCN(c3ccccc3)CC2)ccc1OC(C)=O,23.8%
3,OCCCN1c2ccccc2Nc2nnc(-c3ccccc3)cc21,57.2% (active)
4,COc1cccc(NC(=O)Nc2nnc(N3CCCCC3C)s2)c1 (stereo unspecified),53.2% (active)
5,CC(=O)NS(=O)(=O)c1ccc(N/C(N)=N/c2nc(C)cc(C)n2)cc1,4.41%
6,COc1ccc2c(c1)C(=C(C#N)C#N)C(=O)N2CCc1ccccc1,6.44%
7,O=C(CN1CCN(c2ccccn2)CC1)Nc1ccc(Br)cc1,-9.75%
8,O=C(CSc1nnc(-c2ccco2)n1CC1CCCO1)c1ccccc1 (stereo unspecified),21.9%
9,Cc1ccc(O)c(/C=N/NC(=O)COc2ccc3c(C)cc(=O)oc3c2)c1,4.79%
10,CCc1c(C)nc(N)n2c(SCC(=O)NC3CCCCC3)nnc12,-19.4%
11,O=C(CN1CCN(c2ccccn2)CC1)NCc1cccs1,-22.2%
12,COc1ccc(C2NC(=S)NC3=C2CCc2ccccc23)cc1OC (stereo unspecified),-17%
13,Oc1oc(-c2ccccc2Br)nc1/C=N/c1ccccn1,102% (active)
14,COc1cc(C2CC(=O)c3cnc(NC(C)=O)nc3C2)cc(OC)c1OC (stereo unspecified),21.5%
15,CCOc1cc(C)ccc1OCc1nnc(SCC(=O)Nc2cccc(C(=O)O)c2)n1-c1ccccc1,9.89%
16,O=C(NCCc1ccccn1)c1nc(Cn2cc([N+](=O)[O-])cn2)no1,-5.12%
17,Cc1ccc(-c2csc(-c3cc(C)on3)n2)cc1,43% (active)
18,COC(=O)c1ccc(OC(=O)c2nn(C)cc2Cl)c(OC)c1,8.13%
19,O=C(CC(n1cncn1)C(Cl)(Cl)Cl)c1ccc([N+](=O)[O-])cc1 (stereo unspecified),-7.92%
20,Cc1ccccc1N1CC(C(=O)Nc2nnc(SCCC3OCCO3)s2)CC1=O (stereo unspecified),-4.6%
21,Cc1ccc(-n2c(C)nnc2SCC(=O)NC2CC2)cc1,-29.3%
22,COC(=O)c1ccc2c(C(C)(C)O)c(C(C)(C)O)[nH]c2c1,25.7% (active)
23,CCOc1ccc(-n2c(SCC(=O)Nc3cc(C(=O)O)ccc3Cl)nc3ccccc3c2=O)cc1,3.55%
24,Cc1c2cnn(CC(=O)NCc3ccccn3)c(=O)c2c(C)n1Cc1ccc(Cl)cc1,-4.19%

row,Compound,inhibition
1,CCOc1ccccc1C1CC(c2cccc(NS(C)(=O)=O)c2)=NN1C(=O)c1ccccc1 (stereo unspecified),3.98%
2,CCN(CC)c1ccc(/C=N/Nc2nc(C)cc(=O)[nH]2)cc1,2.75%
3,Cc1ccc2c(c1)N(CC(=O)N1CCOCC1)C(=O)CO2,-3.54%
4,COCCN1C(=O)N(c2ccc(Cl)cc2)C(=O)C1CC(=O)Nc1cc(OC)cc(OC)c1 (stereo unspecified),0.637%
5,O=C(Nc1ccnn1C1CCN(Cc2cccc(OCCO)c2)CC1)C1CCCC1,-5.27%
6,COc1ccc(C(=O)CSc2nnnn2C)c(OC)c1,32.4%
7,COc1ccc(C(=O)Nc2ccc(CN3CCOCC3)cc2)cc1,80.4% (active)
8,COc1ccc(OCC(=O)N2CCOCC2)cc1,51.9%
9,COc1cc(CN2CCC(n3nccc3NC(=O)CCCc3ccccc3)CC2)ccc1O,7.77%
10,C/C(CC(=O)N1CCN(C=O)CC1)=N\NC(=O)c1ccc(Br)cc1,36.4%
11,COc1ccc(NC(=O)CCS(=O)(=O)c2cc3c(cc2Cl)NC(=O)CO3)cc1OC,-4.27%
12,COc1ccc(C=Nc2cccc3ncccc23)cc1,-17.4%
13,COc1ccccc1C1/C(=C(/O)c2ccc(C)cc2)C(=O)C(=O)N1Cc1ccco1 (stereo unspecified),-8.56%
14,Cc1ccc(-c2nc(CSCC(=O)NC3CCN(Cc4ccccc4)CC3)c(C)o2)cc1,1.51%
15,COC(=O)c1ccc(Nc2ncnc3sccc23)cc1,42% (active)
16,COc1ccccc1CN1CC(C(=O)NCCc2cn[nH]c2)CCC1=O (stereo unspecified),22%
17,O=C(O)c1ccc2c(c1)C(=O)N(c1ccc(/C=C/C(=O)c3ccccc3)cc1)C2=O,70.9% (active)
18,CC(=O)c1ccc(NC(=O)c2sc3nc4n(c(=O)c3c2C)CCCCC4)cc1,81.1% (active)
19,O=c1oc2ccccc2c(NC2CCCCC2)c1NS(=O)(=O)c1ccc(Cl)cc1,-3.24%
20,Cc1cc(C)nc(N/N=C/c2c(C)oc3ccccc23)n1,29.2%
21,O=C(CCC1CCCN(C(=O)c2ccc(F)c(F)c2)C1)N1CCN(c2ccccn2)CC1 (stereo unspecified),-25.9%
22,COc1ccc(CCc2nc(-c3cccs3)no2)cc1,120% (active)
23,COC(=O)Nc1nc2ccc(Sc3ccccc3)cc2[nH]1,76.6% (active)
24,CC(=O)N1CCOc2ccc(S(=O)(=O)N3CCN(c4cccc(C(F)(F)F)c4)CC3)cc21,-3.75%

row,Compound,inhibition
1,Cc1cc(NC(=O)CSc2nnc(-c3ccc(Cl)s3)o2)no1,20.2%
2,CC(C)(C)OC(=O)N/N=C/c1ccc(C(=O)O)cc1,51.6% (active)
3,CCN(CC)CCCNC(=O)c1cn(C)c2ccc(S(=O)(=O)N(C)C3CCCCC3)cc2c1=O,-11.8%
4,O=C(NCc1ccccc1)C(c1cccnc1)N(C(=O)c1csnn1)c1ccc(F)cc1 (stereo unspecified),1.7%
5,Cc1cccc(N2C(=O)CC(SC(N)=Nc3ccccc3)C2=O)c1 (stereo unspecified),-8.18%
6,Cc1cc(C)c(SCCc2ccncc2)c(C)c1,-4.14%
7,CCCCNC(=O)N1CCCC(N(C)CCc2ccc(OC)c(OC)c2)C1 (stereo unspecified),-2.02%
8,CCOC(=O)C1CCN(Cc2nnc(-c3cccc(Br)c3)o2)CC1,-4.47%
9,O=C(CCc1nnc2ccc(NCCCN3CCCC3=O)nn12)NCc1ccccc1Cl,20.3%
10,CCOc1ccc2nc(N(CCCN(C)C)C(=O)c3ccc(C(=O)c4ccccc4)cc3)sc2c1,-6%
11,COc1ccccc1C1/C(=C(/O)c2ccc(OC(C)C)cc2)C(=O)C(=O)N1c1cc(C)on1 (stereo unspecified),-22.9%
12,Cc1ccc(C)c(NC(CC(=O)c2ccccc2)C(=O)OCC(=O)c2cccs2)c1 (stereo unspecified),-2.14%
13,O=C(c1c(F)cccc1F)N1CCN(c2ncc(Br)cn2)CC1,-6.62%
14,CSCCC(NC(=O)c1ccc(Cl)cc1Cl)C(=O)NNC(=O)c1csc(N2CCOCC2)n1 (stereo unspecified),23.2%
15,CCn1c(CC(=O)Nc2ccccc2)nnc1SCC(=O)N1CCOCC1,-10.2%
16,CCc1ccc(N2CC(C(=O)Nc3ccc(S(=O)(=O)Nc4nccs4)cc3)CC2=O)cc1 (stereo unspecified),16.7%
17,CCN(CC)S(=O)(=O)c1ccc(Cl)c(C(=O)NCCN2CCOCC2)c1,-6.97%
18,CS(=O)(=O)Nc1cccc(-c2cn3ccccc3n2)c1,87%
19,COc1ccccc1N=C(C)C1=C(O)COC1=O,-4.84%
20,S=C(NCc1cccnc1)Nc1ccc(Cl)cc1Cl,23.4%
21,O=C(CSc1nc2ccccc2[nH]1)N/N=C/C=C\c1ccccc1[N+](=O)[O-],30.8%
22,CSc1ncccc1C(=O)OCC(=O)N1CCOCC1,-2.04%
23,CCOc1cccc(C(=O)Nc2cnn(Cc3ccccc3)c2)c1,17.4%
24,N#CC1=C(N)Oc2c(c(=O)oc3ccccc23)C1c1ccccc1OC(=O)c1cccs1 (stereo unspecified),-8.1%
